Holding throughout (assay): Primary qHTS to identify gynecologic anti-cancer compounds using libraries of approved drugs and bioactive compounds (AID 1345084); further: nearly all actives have a fitted effect of over 55% in size
One experiment concerns C33A. As to conditions: Gynecologic cancer cell panel viability, ATPlite luminescence, 48 h; series mostly up to 57.5 µM. In outline:
(§1)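 In this quantitative HTS, cell killing is estimated from loss of ATP-dependent luciferase light. Cells see five compound concentrations over a 48 h exposure.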

The next experiment has as its system CAOV3. The following applies: Gynecologic cancer cell panel viability, ATPlite luminescence, 48 h; series mostly up to 57.5 µM. In outline:
as §1

Another experiment relates to CASKI. The following applies: Gynecologic cancer cell panel viability, ATPlite luminescence, 48 h; series mostly up to 57.5 µM. In outline:
as §1

Another experiment relates to Es-2. As to conditions: Gynecologic cancer cell panel viability, ATPlite luminescence, 48 h; series mostly up to 57.5 µM. In outline:
as §1

The subject of a further experiment is HeLa. As to conditions: Gynecologic cancer cell panel viability, ATPlite luminescence, 48 h; series mostly up to 57.5 µM. In outline:
as §1

A further experiment relates to Hek293T. As to conditions: Gynecologic cancer cell panel viability, ATPlite luminescence, 48 h, control line for the selectivity index; series mostly up to 57.5 µM. A digest of the protocol: as §1
The next experiment has as its system JEG-3. The following applies: Gynecologic cancer cell panel viability, ATPlite luminescence, 48 h; series mostly up to 57.5 µM. A digest of the protocol:
as §1

SMILES strings stand for the structures. Records with an inconclusive call do not appear. Unmarked numbers belong to inactive results. Activity calls are given as the source filed them. The call rests on the fitted dose curve; in most records, active means well fitted cell-killing curve with a large enough effect; inconclusive means small, poorly fitted or top-dose-only effect, or effect the other way; inactive means flat fitted curve, though single readings scatter.
On the % scale 0 is the no-effect control and ±100 the full control effect; potency means the concentration at half of the fitted maximal effect.

Consider `CC(C)C[C@@H]1NC(=O)[C@@H](Cc2ccccc2)NC(=O)C(CCCCCC(=O)C2CO2)NC(=O)[C@@H]2CCCCN2C1=O` (stereo partly drawn), for which the Potency result in the experiment on C33A, in the experiment on CAOV3, in the experiment on HeLa and in the experiment on Hek293T was “inactive” throughout. For the same compound, the results for the Potency in the experiment with CASKI and with Es-2 were 708 nM (active) and 2240 nM (active), respectively.

Consider `CC(O)C(C)n1ncn(-c2ccc(N3CCN(c4ccc(OCC5COC(Cn6cncn6)(c6ccc(Cl)cc6Cl)O5)cc4)CC3)cc2)c1=O` (stereo not drawn), for which the Potency result in the experiment on C33A, in the experiment on CAOV3, with CASKI, with Es-2, in the experiment on HeLa and with Hek293T was “inactive” each time.

Consider `Fc1ccc(-c2nc(-c3ccccc3F)[nH]c2-c2ccncc2)cc1`, for which the Potency entry with C33A, with CAOV3, in the experiment on CASKI, in the experiment with Es-2, in the experiment with HeLa and in the experiment with Hek293T was “inactive” throughout. In addition, in the experiment on JEG-3, the Potency entry is “inactive”.

Consider `C=CC(C)(C)C12CC3C(=O)N4C(CC5(C(C)(C)C=C)c6ccccc6NC45)C(=O)N3C1Nc1ccccc12` (stereo not drawn), for which the Potency entry in the experiment with C33A, with CAOV3, with CASKI, with Es-2, in the experiment on HeLa and in the experiment on Hek293T was “inactive” each time.

With `C[C@H]1CO[C@@H]2Cn3cc(C(=O)NCc4ccc(F)cc4F)c(=O)c(O)c3C(=O)N12`, the Potency result in the experiment with C33A, with CAOV3, in the experiment on CASKI, with Es-2, in the experiment on HeLa and with Hek293T was “inactive” in each case.

Consider `NC(=O)C1=CC2C3C=CC2C(OC3=O)O1` (stereo not drawn), for which the Potency result in the experiment with C33A, in the experiment with CAOV3, in the experiment with CASKI, with Es-2, in the experiment on HeLa and with Hek293T was “inactive” each time.

On to `CNCCN1CCC(c2cc(CN(C)C(=O)c3cccc(Oc4ccccc4)c3)ccn2)CC1`, for which the Potency entry in the experiment with C33A, in the experiment with CAOV3, with CASKI, in the experiment with Es-2, in the experiment with HeLa and in the experiment on Hek293T was “inactive” throughout. In addition, the Potency entry in the experiment on JEG-3 is “inactive”.

For `CCN(CC)CCCCCCNc1cc(OC)cc2c(C)ccnc12`, the Potency entry in the experiment on C33A, with CAOV3, in the experiment on CASKI, in the experiment on Es-2, with HeLa and in the experiment with Hek293T was “inactive” throughout.

As to `CC1=C(c2ccc(NC(=O)c3c(F)cccc3F)cc2)CN(c2nccs2)CC1`, the Potency entry with C33A, with CAOV3, with CASKI, in the experiment with Es-2, with HeLa and with Hek293T was “inactive” throughout.

`COc1cc(C(=O)O)ccc1NC(=O)C1NC(CC(C)(C)C)C(C#N)(c2ccc(Cl)cc2F)C1c1cccc(Cl)c1F` (stereo not drawn): the Potency entry in the experiment on C33A, in the experiment on CAOV3, with CASKI, in the experiment on Es-2, in the experiment on HeLa and in the experiment on Hek293T was “inactive” in each case. Further, the Potency result in the experiment with JEG-3 was “inactive”.

Regarding `C[C@@H]1O[C@@H](O[C@H]2[C@@H](OC(=O)[C@]34CCC(C)(C)CC3C3=CCC5[C@@]6(C)C[C@H](O)[C@H](O[C@@H]7O[C@H](CO)[C@@H](O)[C@H](O)[C@H]7O[C@@H]7OC[C@@H](O)[C@H](O)[C@H]7O)[C@@](C)(C(=O)O)C6CC[C@@]5(C)[C@]3(C)CC4)OC[C@H](O)[C@@H]2O)[C@H](O)[C@H](O)[C@H]1O[C@@H]1OC[C@@H](O)[C@H](O)[C@H]1O` (stereo partly drawn), the activity change, negative = cytotoxicity in the experiment on C33A is -27.4% [at 6.55 µM]; in the experiment on CAOV3, 2.23% [at 6.55 µM]; in the experiment on CASKI, -11.2% [at 6.55 µM]; with Es-2 it was 4.6% [at 6.55 µM]; in the experiment on HeLa it was -12.9% [at 6.55 µM]; in the experiment with Hek293T, -3.38% [at 6.55 µM].

Turning to `CC[C@H](C)/C=C(C)/C=C/C1=CC2=CC(=O)[C@]3(C)OC(=O)[C@@H](C(C)=O)[C@@H]3C2=CO1`, the Potency entry with C33A, with CAOV3, in the experiment with CASKI, with Es-2, in the experiment with HeLa and in the experiment on Hek293T was “inactive” in each case. Moreover, the Potency entry with JEG-3 was “inactive”.

On to `S=C(c1ccc(-c2ccc(Cl)c(Cl)c2)o1)N1CCCCC1`, for which the Potency result with C33A, in the experiment on CAOV3, with CASKI, in the experiment with Es-2, in the experiment on HeLa and with Hek293T was “inactive” throughout. The Potency result in the experiment on JEG-3 was “inactive”.

As to `CCOC(=O)C1=Cc2ccc(C(F)(F)C(F)(F)F)cc2N=C(N)C1`, the Potency result in the experiment on C33A, with CAOV3, in the experiment with CASKI, in the experiment with Es-2, in the experiment with HeLa and with Hek293T was “inactive” each time.

In the case of `C=C(C)Cn1c(SCC(=O)c2cccs2)nc2sc3c(c2c1=O)CCCC3`, the Potency entry with C33A, in the experiment with CAOV3, in the experiment on CASKI and in the experiment on Es-2 was “inactive” throughout.

On to `C=C1/C(=C/C=C2\CCC[C@]3(C)[C@@H]([C@@H](C)OCCC(O)(CC)CC)CC[C@@H]23)C[C@@H](O)C[C@@H]1O`, for which the Potency entry in the experiment with C33A, with CAOV3, in the experiment on CASKI, in the experiment with Es-2 and in the experiment on HeLa was “inactive” throughout.

For the compound `C=C1C(=O)OC2CC(C)C(CCC(C)O)=CCC12` (stereo not drawn), the Potency entry in the experiment with C33A, with CAOV3, in the experiment on CASKI, with Es-2, with HeLa and in the experiment with Hek293T was “inactive” in each case.

Turning to `O=C(Nc1ccc(Cl)cc1)Nc1cccc(-c2cccc(N3CCCC3)n2)c1`, the Potency result with C33A, with CAOV3, in the experiment with CASKI, in the experiment on Es-2, in the experiment on HeLa and in the experiment on Hek293T was “inactive” in each case.

On to `CC(C)Oc1ccc(-c2cnc3c(-c4ccnc5ccccc45)cnn3c2)cc1`, for which the Potency result with C33A, in the experiment with CAOV3, in the experiment on CASKI, in the experiment with Es-2, in the experiment with HeLa and in the experiment on Hek293T was “inactive” each time. Moreover, in the experiment with JEG-3, the Potency entry is “inactive”.

As to `CC(C)=CCc1cc2c(cc1O)OC[C@H]1c3ccc(O)cc3O[C@@H]21`, the Potency entry with C33A, in the experiment on CAOV3, with CASKI, in the experiment with Es-2, in the experiment with HeLa and in the experiment with Hek293T was “inactive” each time. The Potency entry in the experiment on JEG-3 is “inactive”.

For the compound `CC(=O)OC[C@]12[C@H](OC(C)=O)C(=O)[C@@H]3[C@@H](O)[C@@]14O[C@@]3(C)COC(=O)c1cccnc1[C@@H](C)[C@H](C)C(=O)O[C@@H]([C@H](O)[C@@H]2OC(C)=O)[C@]4(C)O`, the Potency entry in the experiment on C33A, in the experiment on CAOV3, with CASKI, in the experiment with Es-2, in the experiment on HeLa and with Hek293T was “inactive” in each case. The Potency entry with JEG-3 was “inactive”.

Turning to `O=C(NO)c1ccc(CC(=O)N(CCO)c2ccccc2)cc1`, the Potency entry in the experiment with C33A, with CAOV3, with CASKI, in the experiment on Es-2, in the experiment with HeLa and in the experiment on Hek293T was “inactive” throughout.

For the compound `COc1cccc(NCCC2(c3ccccc3)CC(C)(C)OC(C)(C)C2)c1`, the Potency result with C33A, with CAOV3, with CASKI, in the experiment with Es-2, in the experiment with HeLa and in the experiment on Hek293T was “inactive” in each case.

The values are drawn from PubChem BioAssay (NCATS).
